Screening data from PubChem.
ALDH1A1 block: blocks purified human ALDH1A1 activity; P00352; Purified ALDH1A1, NADH fluorescence, propionaldehyde substrate; Potency, µM (top dose mostly 75.3 µM), for inactives: at the highest dose activity, negative = inhibition, hits mostly inhibitors; actives 7.3% (n = 220,000); AID 1030;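 also: potency is read from the fitted curve at half-maximal effect; plate controls were no enzyme wells and a reference inhibitor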
PNC inhibitor: perinucleolar compartment assembly inhibition; actives 3.1% (n = 140,000); PC3M PTB-GFP, PNC prevalence imaging, 16 h; hits give low values; activity change (PNC), negative = inhibition, % at 10 µM;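 active = readout at or below -70, meaning at least 70% loss of cells showing the perinucleolar compartment, a nuclear body marking cancer cells; inconclusive = readout between -30 and a set limit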;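 also: plate controls were DMSO wells for no effect and camptothecin positive control wells for full effect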
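Compounds are pinned in duplicate onto adhered PC3M cells stably expressing GFP-tagged PTB and incubated 16 h at 37 C. Cells are then fixed, nuclei stained with Hoechst, and PNC-positive cells counted.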
HPGD inh: inhibitors of human 15-hydroxyprostaglandin dehydrogenase (HPGD); actives 4.3% (n = 150,000); purified HPGD, NADH fluorescence kinetic, PGE2 substrate; P15428; Potency, µM, for the others: top-dose activity change, negative = inhibition, usual class: inhibitors; also: potency is read from the fitted curve at half-maximal effect
Target sequence (P15428 whole entry, looked up): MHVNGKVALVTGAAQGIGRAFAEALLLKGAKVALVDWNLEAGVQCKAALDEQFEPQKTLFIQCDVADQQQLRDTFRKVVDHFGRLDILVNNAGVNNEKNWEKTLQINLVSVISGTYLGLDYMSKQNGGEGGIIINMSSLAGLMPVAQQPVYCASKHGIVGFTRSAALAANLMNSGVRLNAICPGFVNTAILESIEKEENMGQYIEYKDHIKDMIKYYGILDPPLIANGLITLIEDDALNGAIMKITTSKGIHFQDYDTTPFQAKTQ
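20 nM HPGD preincubated 15 min at room temperature with compound in 50 mM Tris-HCl pH 8, 0.01% Tween 20. Started with 1 mM NAD+ and 30 uM prostaglandin E2; NADH fluorescence (360/450 nm) read 5 times over 30-s intervals, last minus first.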
* marks the source's active call; other numbers are inactive results; ? = inconclusive; . = no result shown; [ ] = dose if it differs, or a comment. An excerpt weighted towards active compounds, which were near 11% of everything screened. Unless noted, calls follow the shape of the dose curve; as a rule, active = well fitted inhibition curve with a large enough effect (not every such curve was filed as active); inconclusive = small, poorly fitted or top-dose-only effect, or another doubt; inactive = no such curve, though single readings can be large or run the other way. Unless noted, % is scaled to controls: 0 for no effect and ±100 for the full control effect.

SMILES	ALDH1A1 block	PNC inhibitor	HPGD inh
Cc1cc(C)cc(N(CC(=O)N2CCc3ccccc32)S(=O)(=O)c2c(C)noc2C)c1	8.91µM*	-6.1	-14.0%
Cc1nn(C(CC(=O)O)C(=O)O)c(C)c1Br (centres undefined)	17.5%	20.4	-8.3%
Cc1cc(=O)oc2cc(OCc3ccc(S(=O)(=O)N4CCOCC4)cc3)ccc12	?	-11.0	?
NC(=O)c1c(NC(NC(=O)c2ccco2)C(=O)c2ccc(Cl)cc2)sc2c1CCCC2 (centres undefined)	17.8µM*	-10.3	-20.4%
O=C(CNc1cc(S(=O)(=O)N2CCOCC2)ccc1N1CCCC1)N1CCc2ccccc21	25.1µM*	.	.
Cc1csc(SCC(=O)c2ccc(S(=O)(=O)N3CCOCC3)cc2)n1	?	8.4	-11.4%
CCCNS(=O)(=O)c1ccc(CCC(=O)Nc2ccc3c(c2)OCCO3)cc1	10µM*	-5.9	-13.3%
O=C(NC(=S)NCC1CCCO1)c1ccccc1Br (centres undefined)	-2.1%	26.5	-4.6%
Cc1ccc2oc(=O)n(CCCOc3ccccc3C)c2c1	3.6%	.	.
Fc1ccccc1Cc1nnc2n1N=C(c1ccc(Cl)cc1)CS2	10.0%	25.8	-14.9%
CCCCC(=O)NCCc1cc2ccc(OC)cc2[nH]c1=O	-0.6%	-100.0*	?
CCN1C(=O)N[C@@H](CCc2ccccc2)C(C(C)=O)=C1C	2.1%[13.5 µM]	.	1.4%
Cc1ccc(C(=O)Nc2cc3c(oc2=O)CCCC3=O)cc1	-10.1%	12.0	-19.7%
N#C/C(=C\c1cn[nH]c1-c1ccccc1)C(=O)NC1CCCCCC1	-11.6%	47.4	-19.7%
COc1ccc(S(=O)(=O)NC(CC(=O)NCCc2ccccc2)c2ccco2)cc1 (centres undefined)	?	32.9	3.6%
CC1=C(/C=C/C(C)=C/C=C/C(C)=C\C=O)C(C)(C)CCC1	?	.	-5.7%
CCNC(=O)/C=C/c1ccccc1[N+](=O)[O-]	15.9%	.	.
O=C1CCCC(=O)N1c1ccc(N2CCN(c3ccccc3)CC2)c([N+](=O)[O-])c1	-11.2%	?	-8.7%
CCNC(=O)c1ccccc1CCc1ccccc1	0.1%	.	.
Cc1ccc(NS(=O)(=O)c2cc(C(=O)NCc3ccccn3)ccc2Cl)cc1C	-2.4%	-23.7	-1.7%
O=C(c1ccco1)N1CCN(Cc2nnnn2CCc2ccccc2)CC1	-2.9%	28.1	-3.7%
CN1C(=O)CSc2ccc(NC(=O)NCCC3=CCCCC3)cc21	7.94µM*	-17.3	-9.1%
CCOC(=O)CNC(=O)c1ccccc1Br	9.2%	26.6	-27.0%
CCN1C(=O)CC(N2CCC(C(=O)N3CCOCC3)CC2)C1=O (centres undefined)	-2.2%	?	-11.8%
O=C(NCC1(c2ccccc2)CCCC1)c1cccc(Br)c1	-5.7%	0.5	-5.6%
SMILES	ALDH1A1 block	PNC inhibitor	HPGD inh
COc1ccc(NC(=O)Cn2c(NCC(C)O)nc3ccccc32)cc1Cl (centres undefined)	-3.3%	.	.
COc1ccc(/C=C(\C#N)C(=O)Nc2cc(S(=O)(=O)N3CCOCC3)ccc2N2CCCC2)cc1	10µM*	6.9	12.6µM*
O=c1oc2ccccc2cc1-c1ccc(O)cc1	?	7.2	?
COC(=O)CSc1nnc(-c2cnccn2)n1C	4.0%	-16.0	4.8%
COc1ccc(OC)c(NC(=O)C2CCC(CNc3c(N4CCC(C)CC4)c(=O)c3=O)CC2)c1 (centres undefined)	2.5%	-11.2	25.1µM*
O=C(O)C1Cc2ccccc2CN1C(=O)c1ccccc1Cl (centres undefined)	7.6%	-18.3	-4.4%
COc1ccc(-c2csc(NC(=S)NC(=O)c3ccco3)n2)cc1	6.6%	.	.
Cc1cc(C)nc(N/C(=N/S(=O)(=O)Cc2ccccc2)Nc2ccccc2)n1	12.6µM*	-22.0	-13.1%
CCOC(=O)Cn1c(=O)n(Cc2ccco2)c(=O)c2ccc(C(=O)NCCc3ccccc3)cc21	3.98µM*	?	-11.7%
Cc1ccc(N2C(=O)N(CC(=O)Nc3ccc(C)cc3C)C(=O)C2C)cc1 (centres undefined)	-14.4%	.	.
COc1c(O)cc2c(c1O)[C@@H]1O[C@@H](CO)[C@@H](O)[C@@H](O)[C@@H]1OC2=O	-6.4%[20.9 µM]	.	-1.4%
CCOc1ccc(C2NC(=O)c3n[nH]c(C)c32)cc1 (centres undefined)	11.2%	?	-4.8%
COC(=O)C(c1cc(OC)c(O)c(OC)c1)(N1CCNC(C)C1)C(F)(F)F (centres undefined)	1.9%	?	-9.5%
CCC(=O)Nc1ccccc1C(=O)OCc1ccc(C(=O)c2ccccc2)cc1	?	3.7	14.1µM*
COc1ccc(O)c(/C=N/c2sc(C)c(C)c2C#N)c1	10µM*	29.6	25.1µM*
C=C(C)Cn1c(COc2ccccc2)nnc1SCC(=O)O	6.1%	?	-3.3%
CC(C)NC(=O)Cn1c(SCC(=O)N2CCCc3ccccc32)nc2ccccc21	2.5%	-16.9	-3.9%
O=C(NNc1c(F)c(F)cc(F)c1F)c1cc2ccccc2oc1=O	-0.8%	.	.
COc1ccc(S(=O)(=O)NCC(c2cccnc2)N2CCN(C)CC2)cc1C (centres undefined)	?	23.8	-1.9%
Cc1c(Cl)cccc1NC(=S)N1CCCN(Cc2ccccc2F)C1	-4.0%	.	.
CC1CCCCN1S(=O)(=O)c1ccc(S(=O)(=O)N(Cc2ccccc2)Cc2ccco2)cc1 (centres undefined)	7.08µM*	-100.0*	-11.4%
O=C1c2cccc3c([N+](=O)[O-])ccc(c23)C(=O)N1c1ccccn1	4.7%	-104.8*	28.2µM*
COCCNC(=O)CN(c1ccc(OC)c(OC)c1)S(=O)(=O)c1ccc(C)cc1	10.5%	-106.0*	-10.3%
O=C(Oc1ccc(N(Cc2cccs2)C2=NS(=O)(=O)c3ccccc32)cc1)c1ccccc1Cl	?	?	-21.0%
Cc1ccc(C)c(SCC(=O)Nc2cccnc2Cl)c1	-0.3%	.	.
SMILES	ALDH1A1 block	PNC inhibitor	HPGD inh
O=C(O)c1ccccc1Cl	?	.	-9.9%
CCCCn1c(=O)c2c(O)cc(=O)oc2c2ccccc21	15.8µM*	?	-8.5%
C=CCN=C1NN=C(c2cc(C)n(CC=C)c2C)CS1	?	-0.5	-25.6%
O=C(O)[C@H](CCc1ccccc1)N1C(=O)c2ccccc2C1=O	-9.7%[13.5 µM]	.	-7.0%
CN(C)/C=C(\C#N)C(=O)Nc1ccc(O)cc1F	-2.1%	.	.
CCOCCCn1c(=S)[nH]c2cc(C(=O)NCC(OC)OC)ccc2c1=O	8.91µM*	.	.
O=S(=O)(Cc1ccccc1)NCC1CCCN(Cc2ccc3nonc3c2)C1 (centres undefined)	-5.3%	.	.
Cc1ccc(C(=O)/C=C/Nc2ccccc2C(N)=O)o1	?	-9.3	?
Cc1ccc(NC(=O)COC(=O)Cn2cnc3c2c(=O)n(C)c(=O)n3C)cc1Cl	7.8%	.	.
COC(=O)c1ccc(NC(=O)CN2CCN(c3ccccc3)CC2)cc1	1.0%	-3.5	.
CCN(CC)S(=O)(=O)c1ccc(-c2csc(C)n2)cc1	25.1µM*	.	.
C=C1C(CCl)(CCl)C2(Cl)C(Cl)C(Cl)C1(Cl)C2(Cl)Cl (centres undefined)	14.1µM*	.	-19.4%
Oc1ccc(-c2[nH]ncc2-c2ccc(Cl)cc2)c(O)c1	1.9%	78.8	-8.9%
COc1cc(OC)cc(C(=O)N[C@H](C(=O)OCC(=O)Nc2sccc2C#N)C(C)C)c1	28.2µM*	.	.
CC(=NC1CCCCC1)C1=C(O)c2ccccc2C1=O	?	34.5	-13.2%
Cc1ccc(Cl)cc1NC(=O)Nc1cccs1	2.3%	.	.
NC(=O)c1ccsc1NC(=O)C1CCCN1S(=O)(=O)c1ccc(Cl)cc1 (centres undefined)	?	67.4	?
O=C(CSc1n[nH]c(-c2cccs2)n1)NCc1ccc2c(c1)OCO2	0.6%	?	12.6µM*
CN(C#N)c1nc(Cl)nc(Nc2cccc(Cl)c2)n1	3.98µM*	?	-21.2%
CCCOc1ccccc1NC(=O)Nc1ccccc1Cl	-3.2%	.	.
